Assay results as given in PubChem BioAssay AID1159580 (chemical genetic matrix, 2015).
Several values for one entry are separate records, joined by “and”; a condition that tells them apart may be missing. Equal values may be shown once. About 2,000 (36%) of roughly 5,500 compounds were called active. Another 18% or so got no clear call; they are omitted. No stated cut-off is given here; in the data, active means normalized growth mostly below about 0.91 (no sharp cut-off); inconclusive means no clear call, values can overlap the other calls; inactive means mostly above about 0.92. The list shows a part of the results.

Assay: chemical genetic growth profiling, strain panel (AID 1159580);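 further: tested at 20 µM; growth read once vehicle control cultures reached saturation at 30 °C; 1 = growth at the plate median or of vehicle wells; lower values mean less growth of the strain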
Conditions: S. cerevisiae deletion strains, growth OD

Measured: normalized growth

Cc1cc(=O)oc2c(O)c(O)ccc12
inactive: locus YAL021C, strain ccr4, hits give low values 0.981 | locus YAL026C, strain drs2, hits give low values 0.967 | locus YAL030W, strain snc1, hits give low values 0.964 | locus YBL061C, strain skt5, hits give low values 0.966 | locus YBR009C, strain hhf1, hits give low values 0.966 | locus YBR021W, strain FUR4, hits give low values 0.975 | locus YBR023C, strain chs3, hits give low values 0.975 | locus YBR171W, strain sec66, hits give low values 0.975 | locus YBR229C, strain ROT2, hits give low values 1 | locus YBR231C, strain swc5, hits give low values 0.978 | locus YBR279W, strain paf1, hits give low values 0.973 | locus YCL011C, strain gbp2, hits give low values 0.958 | locus YCL016C, strain dcc1, hits give low values 0.972 | locus YCL029C, strain bik1, hits give low values 0.999 | locus YCL061C, strain MRC1, hits give low values 0.992 | locus YCL069W, strain vba3, hits give low values 0.976 | locus YCR088W, strain abp1, hits give low values 0.965 | locus YDL005C, strain med2, hits give low values 0.958 | locus YDL035C, strain GPR1, hits give low values 1.01 | locus YDL040C, strain nat1, hits give low values 0.98 | locus YDL074C, strain BRE1, hits give low values 0.993 | locus YDL101C, strain DUN1, hits give low values 1.01 | locus YDL134C, strain PPH21, hits give low values 1.02 | locus YDL185W, strain tfp1, hits give low values 1 | locus YDL192W, strain arf1, hits give low values 1 | locus YDR001C, strain nth1, hits give low values 0.968 | locus YDR069C, strain doa4, hits give low values 0.963 | locus YDR101C, strain arx1, hits give low values 1.02 | locus YDR137W, strain rgp1, hits give low values 0.94 | locus YDR150W, strain NUM1, hits give low values 1.01 | locus YDR159W, strain sac3, hits give low values 0.967 | locus YDR162C, strain NBP2, hits give low values 1.02 | locus YDR195W, strain ref2 0.913 | locus YDR297W, strain sur2, hits give low values 0.979 | locus YDR318W, strain mcm21, hits give low values 0.993 | locus YDR334W, strain swr1, hits give low values 0.968 | locus YDR335W, strain msn5, hits give low values 0.981 | locus YDR388W, hits give low values 0.994 | locus YDR392W, strain spt3, hits give low values 0.973 | locus YDR502C, strain sam2, hits give low values 1 | locus YEL003W, strain gim4, hits give low values 0.976 | locus YEL037C, strain rad23, hits give low values 0.934 | locus YEL061C, strain CIN8 (second series), hits give low values 0.952 | locus YEL061C, strain CIN8, hits give low values 1 | locus YER015W, strain faa2, hits give low values 1 | locus YER016W, strain bim1, hits give low values 0.986 | locus YER110C, hits give low values 0.993 | locus YER111C, strain swi4, hits give low values 0.957 | locus YER155C, strain BEM2 (second series), hits give low values 0.987 | locus YER155C, strain BEM2, hits give low values 1.01 | locus YER167W, strain BCK2, hits give low values 1.01 | locus YFR010W, strain ubp6, hits give low values 0.947 | locus YGL078C, strain dbp3, hits give low values 1 | locus YGL086W, strain mad1, hits give low values 0.991 | locus YGL167C, strain pmr1, hits give low values 0.943 | locus YGL173C, strain kem1, hits give low values 0.987 | locus YGL227W, strain vid30, hits give low values 0.962 | locus YGL240W, strain doc1, hits give low values 0.979 | locus YGL248W, strain PDE1, hits give low values 1.01 | locus YGL253W, strain hxk2, hits give low values 0.974 | locus YGR135W, strain pre9, hits give low values 0.988 | locus YGR229C, strain SMI1, hits give low values 1 | locus YGR252W, strain gcn5, hits give low values 0.977 | locus YHR013C, strain ard1, hits give low values 0.942 | locus YHR027C, strain rpn1, hits give low values 0.973 | locus YHR030C, strain SLT2, hits give low values 1 and 0.999 | locus YHR079C, strain IRE1 (second series), hits give low values 1 | locus YHR079C, strain IRE1, hits give low values 0.983 | locus YHR094C, strain hxt1, hits give low values 1.02 | locus YHR129C, strain ARP1, hits give low values 1 | locus YHR142W, strain chs7, hits give low values 0.973 | locus YHR200W, strain rpn10, hits give low values 1.02 | locus YIL066C, strain RNR3, hits give low values 1.02 | locus YIL073C, strain SPO22, hits give low values 1.03 | locus YIL125W, strain kgd1, hits give low values 0.975 | locus YIR030C, strain dcg1, hits give low values 1 | locus YJL092W, strain hpr5, hits give low values 0.978 | locus YJL095W, strain BCK1 (second series), hits give low values 0.988 | locus YJL095W, strain BCK1, hits give low values 0.98 and 0.997 | locus YJL115W, strain asf1, hits give low values 0.975 | locus YJL129C, strain trk1, hits give low values 0.972 | locus YJL134W, strain LCB3, hits give low values 1.01 | locus YJL154C, strain vps35, hits give low values 0.976 | locus YJL164C, strain tpk1, hits give low values 0.985 | locus YJL166W, strain qcr8, hits give low values 1 | locus YJL168C, strain set2, hits give low values 0.993 | locus YJL187C, strain SWE1 (second series), hits give low values 1 | locus YJL187C, strain SWE1, hits give low values 0.976
